Here are results for 20 molecules from PubChem BioAssay.

The nature of test [1]: antimalarial activity against Dd2 strain (AID 2302;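 active = growth inhibition above 50% at the single 2 µM test dose, taken to imply half-maximal potency below 2 µM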;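 note: 0% = DMSO untreated growth and 100% = chloroquine plus artemisinin killed control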). Particulars: P. falciparum Dd2 in RBCs, LDH growth readout, 72 h; at 2 µM; hits give high values.
Test [2] can be described thus: HepG2 cytotoxicity, primary screen, cytotoxicity control for P. falciparum antimalarial project, cell-based, ATP luminescence (AID 2303;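 active = inhibition above 50%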;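 note: 0% = DMSO wells and 100% = digitonin-killed cells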). The settings on record: HepG2 viability, 24-48 h, at 10 µM, hits give high values.
The target in test [3] is L-lactate dehydrogenase (Plasmodium falciparum (isolate CDC / Honduras)) (UniProt Q27743). Put plainly: PfLDH activity inhibition – cell lysate, 3D7 strain, counter-screen for P. falciparum growth inhibition project (AID 2304).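 Note: 0% = vehicle and 100% = reference inhibitor.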 Particulars: P. falciparum 3D7 crude extract, LDH APAD/NBT absorbance; at 2 µM; hits give high values. (In general: A counterscreen serves to expose hits that act by an unwanted route or on another target.)
Chain of L-lactate dehydrogenase (Plasmodium falciparum (isolate CDC / Honduras)) (Q27743 whole entry, looked up): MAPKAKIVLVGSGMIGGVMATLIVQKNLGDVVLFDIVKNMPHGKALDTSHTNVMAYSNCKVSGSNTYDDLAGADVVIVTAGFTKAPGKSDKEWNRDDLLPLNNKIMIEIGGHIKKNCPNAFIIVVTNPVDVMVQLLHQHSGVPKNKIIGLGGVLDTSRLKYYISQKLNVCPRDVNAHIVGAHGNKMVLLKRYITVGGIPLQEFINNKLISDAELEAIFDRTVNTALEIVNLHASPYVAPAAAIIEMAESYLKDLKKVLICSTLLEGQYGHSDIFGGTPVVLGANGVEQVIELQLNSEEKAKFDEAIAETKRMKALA

Test [4] can be described thus: inhibition of 3D7 malaria parasite growth – strain 3D7 (AID 2306).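 Note: 0% = DMSO wells and 100% = chloroquine plus artemisinin control wells.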 The settings on record: P. falciparum 3D7 erythrocytic growth, LDH absorbance, 72 h; at 2 µM; hits give high values.
Test [5] addresses Calcium-dependent protein kinase 1 (Plasmodium falciparum (isolate 3D7)) (UniProt P62344). The test can be described thus: PfCDPK1 kinase inhibitors, biochemical, TCAMS library (AID 1159585; cut-off not given, nearly all actives have IC50 up to about 0.98 µM;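 note: inhibitors leave more ATP so luminescence rises with inhibition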). Particulars: recombinant PfCDPK1, Kinase-Glo ATP depletion luminescence. (Kinase-Glo measures the ATP left after a reaction by luminescence.)
Test [6] concerns the target Plasmodium falciparum protein kinase 6 (PK6, PF3D7_1337100) (UniProt Q8IDW1). Put plainly: PfPK6 kinase inhibitors, biochemical, TCAMS library (AID 1159586). Particulars: recombinant PfPK6, Kinase-Glo ATP depletion luminescence.
Test [7] deals with Protein kinase 7 (PK7), Plasmodium falciparum 3D7 (PF3D7_0213400) (UniProt Q7YTF7). Put plainly: inhibition of Plasmodium PK7 catalytic activity – biochemical, TCAMS antimalarial set, Kinase-Glo luminescence (AID 1159587). Particulars: recombinant PfPK7, Kinase-Glo ATP depletion luminescence.
Chain of Protein kinase 7 (PK7), Plasmodium falciparum 3D7 (PF3D7_0213400) (Q7YTF7 1-343): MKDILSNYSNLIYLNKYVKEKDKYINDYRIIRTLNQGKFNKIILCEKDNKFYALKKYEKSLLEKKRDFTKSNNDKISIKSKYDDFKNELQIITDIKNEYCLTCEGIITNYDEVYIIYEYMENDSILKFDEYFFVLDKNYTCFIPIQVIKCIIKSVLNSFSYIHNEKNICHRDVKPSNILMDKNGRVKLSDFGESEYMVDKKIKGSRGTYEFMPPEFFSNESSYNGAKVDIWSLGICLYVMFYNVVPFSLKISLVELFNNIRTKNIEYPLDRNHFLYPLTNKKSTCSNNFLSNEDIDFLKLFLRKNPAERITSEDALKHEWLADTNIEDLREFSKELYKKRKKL
In test [8] the target is Calcium-dependent protein kinase 4 (Plasmodium falciparum (isolate 3D7)) (UniProt Q8IBS5). Put plainly: PfCDPK4 kinase inhibitors, biochemical, TCAMS library (AID 1159588; cut-off not given, nearly all actives have IC50 up to about 0.91 µM). Particulars: recombinant PfCDPK4, Kinase-Glo ATP depletion luminescence.
Chain of Calcium-dependent protein kinase 4 (Plasmodium falciparum (isolate 3D7)) (Q8IBS5 whole entry, looked up): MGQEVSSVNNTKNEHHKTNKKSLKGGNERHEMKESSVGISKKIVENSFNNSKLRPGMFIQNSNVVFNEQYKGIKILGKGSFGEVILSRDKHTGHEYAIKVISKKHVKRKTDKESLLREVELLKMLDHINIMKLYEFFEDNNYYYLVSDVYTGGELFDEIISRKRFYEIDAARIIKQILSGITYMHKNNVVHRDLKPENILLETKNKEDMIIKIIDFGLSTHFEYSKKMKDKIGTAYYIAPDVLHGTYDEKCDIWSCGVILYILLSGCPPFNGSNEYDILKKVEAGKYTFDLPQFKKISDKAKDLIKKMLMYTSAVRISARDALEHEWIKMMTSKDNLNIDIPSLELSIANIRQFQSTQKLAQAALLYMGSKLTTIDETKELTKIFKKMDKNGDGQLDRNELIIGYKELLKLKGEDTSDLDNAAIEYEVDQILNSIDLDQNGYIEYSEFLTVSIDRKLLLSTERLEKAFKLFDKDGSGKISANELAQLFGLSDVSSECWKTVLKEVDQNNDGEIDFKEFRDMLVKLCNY

A number with no mark means an inactive call. For some of these results: Results with a measured potency or affinity are listed apart. Calls of active or inactive are those of the source. Unless noted, the rule behind the calls is not given here.

Chain of Calcium-dependent protein kinase 1 (Plasmodium falciparum (isolate 3D7)) (P62344 whole entry, looked up): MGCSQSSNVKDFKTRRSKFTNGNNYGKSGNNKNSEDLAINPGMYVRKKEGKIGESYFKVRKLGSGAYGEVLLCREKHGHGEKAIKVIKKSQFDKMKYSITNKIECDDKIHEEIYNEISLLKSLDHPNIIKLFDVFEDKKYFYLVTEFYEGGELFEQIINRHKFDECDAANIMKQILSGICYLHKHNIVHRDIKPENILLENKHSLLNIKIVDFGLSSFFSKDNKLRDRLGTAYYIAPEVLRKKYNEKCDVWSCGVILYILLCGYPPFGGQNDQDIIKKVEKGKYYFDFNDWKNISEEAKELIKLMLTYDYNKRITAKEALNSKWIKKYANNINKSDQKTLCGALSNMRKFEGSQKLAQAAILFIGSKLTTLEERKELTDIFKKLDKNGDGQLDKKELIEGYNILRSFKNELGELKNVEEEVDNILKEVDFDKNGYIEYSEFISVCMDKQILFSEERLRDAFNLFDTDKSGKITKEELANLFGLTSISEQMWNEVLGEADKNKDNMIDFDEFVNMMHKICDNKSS
Chain of Plasmodium falciparum protein kinase 6 (PK6, PF3D7_1337100) (Q8IDW1 1-305): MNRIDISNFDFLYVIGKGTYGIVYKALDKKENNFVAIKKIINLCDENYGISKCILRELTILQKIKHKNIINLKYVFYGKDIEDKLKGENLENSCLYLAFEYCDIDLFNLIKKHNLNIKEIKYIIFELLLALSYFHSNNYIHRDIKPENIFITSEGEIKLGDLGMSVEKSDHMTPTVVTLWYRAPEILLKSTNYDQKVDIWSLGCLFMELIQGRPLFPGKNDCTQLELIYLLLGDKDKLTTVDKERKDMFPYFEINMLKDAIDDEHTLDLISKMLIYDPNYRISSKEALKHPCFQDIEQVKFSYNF

With `CC(CCc1ccccc1)NCC(O)c1cccc([N+](=O)[O-])c1` (stereo not given), the growth inhibition in test [1] is 98% (active); in test [4], 97% (active). In addition, the results for the inhibition in test [2] and in test [3] were -2% and 1%, respectively. The outcome in test [5], in test [6], in test [7] and in test [8] was inactive.
With `Cc1cc(NC(=O)c2ccco2)ccc1OC1CCN(Cc2ccccc2)CC1`, the results for the growth inhibition in test [1] and in test [4] were 95% (active) and 93% (active), respectively. Besides, the values for the inhibition in test [2] and in test [3] were 3% and -9%, respectively. Also, the result in test [5], in test [6], in test [7] and in test [8] was inactive.
Take `CC(C)(C)c1ccc2nc(-c3ccc(C(=O)NC4CCN(Cc5ccccc5)CC4)s3)[nH]c2c1`: the growth inhibition in test [1] was 42%; in test [4], 91% (active). Moreover, the values for the inhibition in test [2] and in test [3] were 24% and 0%, respectively. Moreover, the result in test [5], in test [6], in test [7] and in test [8] was inactive.
For the molecule `CCNC(=O)c1ccc(-n2nc(C)cc2-c2ccccc2)cc1`, the growth inhibition in test [1] was 54% (active); in test [4], 89% (active). The inhibition in test [2] is 11%; in test [3], 2%. The outcome in test [5], in test [6], in test [7] and in test [8] was inactive.
As to `COc1ccc2ncc(F)c(CCN3CCC(NCc4cc(F)c5c(c4)OCCO5)CC3)c2n1`, the growth inhibition in test [1] is 67% (active); in test [4], 100% (active). Besides, the inhibition in test [2] was 15%; in test [3], -5%. The outcome in test [5], in test [6], in test [7] and in test [8] was inactive.
As to `Cn1c(CN2CCC(N3CCc4cc(NC(=O)c5ccco5)ccc43)C2)cc2ccccc21` (stereo not given), the growth inhibition in test [1] is 92% (active); in test [4], 91% (active). For the same molecule, the inhibition in test [2] is -1%; in test [3], -3%. Further, the result in test [5], in test [6], in test [7] and in test [8] was inactive.
Turning to `CCN1CCN(c2cc(C)c3cc(NC(=O)c4ccc(OC)c(OC)c4)ccc3n2)CC1`, the growth inhibition in test [1] is 23%; in test [4] it was 90% (active). Further, the figures for the inhibition in test [2] and in test [3] were 28% and 1%, respectively. In addition, the outcome in test [5], in test [6], in test [7] and in test [8] was inactive.
Consider `O=S(=O)(NCCN1CCCC1)c1ccc(-c2ccc(CNC3Cc4ccccc4C3)cc2)s1`, for which the growth inhibition is 97% (active) in test [1] and 100% (active) in test [4]. Also, the values for the inhibition in test [2] and in test [3] were 47% and -2%, respectively. The result in test [5], in test [6], in test [7] and in test [8] was inactive.
As to `COc1cccc(NC(=O)NC2CCN(CCCCCNC(=O)/C=C/c3ccc(Cl)c(Cl)c3)CC2)c1`, the figures for the growth inhibition in test [1] and in test [4] were 8% and 102% (active), respectively. The inhibition in test [2] was 14%; in test [3], -1%. For the same molecule, the outcome in test [5], in test [6], in test [7] and in test [8] was inactive.
As for `COc1ccc2nccc([C@@H](O)CN3CCC(NCc4cc5c(Cl)cc(Cl)cc5[nH]4)CC3)c2c1`, the growth inhibition in test [1] is 86% (active); in test [4], 101% (active). Besides, the inhibition in test [2] is 93% (active); in test [3], 4%. Also, the result in test [5], in test [6], in test [7] and in test [8] was inactive.
As to `NC(=O)c1cccc(C(=O)Nc2cccc(-c3cccc(-c4nc5ccc(F)cc5[nH]4)c3)c2)c1`, the growth inhibition in test [1] was 73% (active); in test [4], 100% (active). Also, the inhibition in test [2] was 47%; in test [3] it was 1%. Moreover, the outcome in test [5], in test [6], in test [7] and in test [8] was inactive.
With `COc1ccc(-c2nc(NC(=O)CS(=O)(=O)c3ccc(OC)cc3)sc2C)cc1`, the figures for the growth inhibition in test [1] and in test [4] were 89% (active) and 95% (active), respectively. Besides, the inhibition in test [2] is 6%; in test [3], -2%. Also, the result in test [5], in test [6], in test [7] and in test [8] was inactive.
For the molecule `CS(=O)(=O)CCNCc1cccc(-c2cc3c(Nc4ccc(OCc5cccc(F)c5)c(Cl)c4)ncnc3s2)c1`, the growth inhibition is 97% (active) in test [1] and 101% (active) in test [4]. In addition, the inhibition was 5% in test [2] and 1% in test [3]. Further, the outcome in test [5], in test [6], in test [7] and in test [8] was inactive.
As to `N#Cc1ccc(N(CCOc2ccc3c(c2)CCC(=O)N3)Cc2ccccc2C(F)(F)F)cc1C(F)(F)F`, the growth inhibition was 64% (active) in test [1] and 98% (active) in test [4]. Further, the values for the inhibition in test [2] and in test [3] were 19% and 1%, respectively. For the same molecule, the outcome in test [5], in test [6], in test [7] and in test [8] was inactive.
Regarding `CCCCCc1cnc2nc(N)nc(N)c2c1`, the growth inhibition in test [1] is 6%; in test [4], 82% (active). Further, the inhibition in test [2] was 72% (active); in test [3], -1%. Besides, the result in test [5], in test [6], in test [7] and in test [8] was inactive.
For `COc1cc(F)c2ncc(F)c([C@@H](O)CN3CCC(NCc4cc5c(cn4)OCCO5)CC3)c2c1`, the growth inhibition in test [1] is 88% (active); in test [4], 101% (active). In addition, the inhibition is 1% in test [2] and -1% in test [3]. Further, the outcome in test [5], in test [6], in test [7] and in test [8] was inactive.
As to `CCCCCCCC1CCN(C[C@H](O)c2ccnc3ccc(OC)cc23)CC1`, the values for the growth inhibition in test [1] and in test [4] were 81% (active) and 94% (active), respectively. Also, the inhibition in test [2] is 23%; in test [3], 3%. Also, the outcome in test [5], in test [6], in test [7] and in test [8] was inactive.
For `Cn1cncc1-c1cc2c(Nc3ccc(OCc4ccccc4)cc3)ncnc2cn1`, the growth inhibition in test [1] is 75% (active); in test [4], 99% (active). Moreover, the values for the inhibition in test [2] and in test [3] were -1% and 4%, respectively. The result in test [5], in test [6], in test [7] and in test [8] was inactive.
`Cc1cc(-c2cccc(CNCCc3ccc(Cl)cc3)c2)cnc1N`: the figures for the growth inhibition in test [1] and in test [4] were 3% and 90% (active), respectively. Moreover, the values for the inhibition in test [2] and in test [3] were 19% and 0%, respectively. Also, the result in test [5], in test [6], in test [7] and in test [8] was inactive.
On to `Cc1cc(NC(=O)Nc2ccc(I)c(OCCN(C)C)c2)ccc1Br`, for which the results for the growth inhibition in test [1] and in test [4] were 42% and 101% (active), respectively. In addition, the inhibition is 18% in test [2] and 4% in test [3]. For the same molecule, the outcome in test [5], in test [6], in test [7] and in test [8] was inactive.

One may read the inhibition as the drop in the measured response relative to a control, in per cent.
